# Compound activity as filed in PubChem.
# DRD3 agonist: agonists of human D3 dopamine receptor | P35462 | D3R DiscoveRx beta-arrestin cells, luminescence, 90 min | max activation, % | 0.58% of 410,000 active | AID 652048; in the data active = max activation above about 30%; also: 0% is about no effect
#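 Agonist-mode cell screen: cells plated at 1500/well and incubated overnight at 37 °C, then exposed to library compounds for 90 min at 37 °C. Detection reagent was added for 30–60 min at room temperature, and luminescence was read.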
# D1 antag: blocks dopamine activation of the human D1 receptor | P21728 | HEK293 TREx D1 cells, calcium flux, dopamine EC80; hits give low values | activity change, negative = inhibition, % at 10 µM | 3.2% of 360,000 active | AID 504652; in the data active = activity change below about -30%; also: % is scaled to controls: 0 for no effect and ±100 for the full control effect
# Target sequence (P21728 whole entry, looked up): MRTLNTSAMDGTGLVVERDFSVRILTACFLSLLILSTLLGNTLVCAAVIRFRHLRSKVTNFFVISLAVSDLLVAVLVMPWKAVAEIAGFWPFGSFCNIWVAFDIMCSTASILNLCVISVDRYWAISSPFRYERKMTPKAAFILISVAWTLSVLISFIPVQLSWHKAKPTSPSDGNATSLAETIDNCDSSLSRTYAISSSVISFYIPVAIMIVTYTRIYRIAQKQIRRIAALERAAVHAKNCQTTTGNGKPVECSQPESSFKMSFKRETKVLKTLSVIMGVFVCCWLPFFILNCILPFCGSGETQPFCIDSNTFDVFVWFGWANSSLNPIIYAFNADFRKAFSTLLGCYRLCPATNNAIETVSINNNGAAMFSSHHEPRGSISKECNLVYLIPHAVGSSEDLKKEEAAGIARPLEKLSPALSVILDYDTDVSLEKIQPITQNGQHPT
#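 Antagonism measured as reduced calcium response to an EC80 dopamine addition following 180 s compound pre-read; cells were inducible HEK293 Trex D1 plated overnight at 30 C, read kinetically at 1 cycle/sec.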
# DRD3 antagonist: antagonists of human D3 dopamine receptor | D3R cells, DiscoveRx beta-arrestin luminescence, antagonist mode; hits give low values | max response, negative = inhibition, % | 2.5% of 360,000 active; in the data active = max response below about -50%; inconclusive = no clear call, values can overlap the other calls; also: % is scaled to controls: 0 for no effect and ±100 for the full control effect
#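 Cells plated overnight at 1500 cells/well, then exposed to library compounds with dopamine controls for 90 minutes at 37 degrees C. DiscoveRx reagent added for 30–60 minutes at room temperature; luminescence read, quantitative HTS format.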
# D1 agonist: agonists of human D1 dopamine receptor. HEK293 T-REx D1 cells, calcium flux, agonist mode. activation, % at 2 µM. P21728. 1% of 360,000 active; in the data active = activation above about 30%; also: 0% is about no effect
#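 Inducible HEK293 T-REx D1 cells, force-coupled to calcium signalling, were plated at 4000 cells/well with tetracycline and held overnight at 30 C. After no-wash calcium dye loading, compound-evoked calcium rise over 180 s flagged agonists.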
# D1 PAM: human D1 dopamine receptor positive modulation | P21728 | HEK293 TREx D1 cells, calcium flux, dopamine EC20 potentiation | potentiation, % at 10 µM | 0.036% of 360,000 active | AID 504651; in the data active = potentiation above about 30%; also: 0% is about no effect
# * marks the source's active call; other numbers are inactive results; ? = inconclusive; nt = no result given; ! = a repeat was not active. A selection: hits, their analogues and other compounds. The true share with any hit is near 6.1%.
SMILES,DRD3 agonist,D1 antag,DRD3 antagonist,D1 agonist,D1 PAM
CCc1ccccc1Nc1sc(C(=O)c2cccc(OC)c2)c(N)c1S(=O)(=O)c1ccccc1,-1,11,nt,13,-1
COc1ccc(NC(=O)Nc2ccc(F)c(Cl)c2)cc1,2,-49*,3,22,-9
Oc1ccccc1C1C=C(c2ccc3c(c2)OCO3)NC(c2ccc(F)c(Br)c2)N1 (centres undefined),nt,3,nt,10,6
COc1ccccc1NC(=O)Nc1ccc2c(c1)CCC2,-7,-14,-2,2,38*
NC(=O)CSc1nc2c(sc(=S)n2-c2ccccc2)c(=O)[nH]1,8,-38*,8,0,0
CCc1ccc(CNc2ccc(N3CCN(C(C)=O)CC3)cc2)cc1,4,-14,10,34*,0
O=C(COc1ccccc1)N[C@@H]1c2ccccc2CC[C@@H]1O,-22,nt,-8,nt,nt
CCCCCCSc1cccc(-c2nc3cc(C)ccn3c2NCc2ccccc2)c1,33*!,11,7,2,0
Cc1ccc(Cn2nc3n(c2=O)-c2cc(Cl)ccc2OC3)cc1,2,-14,nt,0,1
Cc1ccccc1Cc1c(C)nc2c(C(=O)N3CCN(Cc4ccc5c(c4)OCO5)CC3)cnn2c1C,-4,nt,-60*,nt,nt
Cc1ccc(C(=O)Oc2cc(C)n(C)c(=O)c2)cc1,35*,-10,91,2,-2
COc1cc(NCc2ccccc2)c2ncn(C(C)C)c2c1,3,10,1,-2,0
Cc1noc(NS(=O)(=O)c2ccc(NC(=O)C(Cl)(Cl)Cl)cc2)c1C,0,6,-1,8,-1
Cc1nc2ccc(S(=O)(=O)N(CC(=O)Nc3cccc(F)c3)Cc3ccccc3)cc2s1,0,-21,nt,7,-6
CCc1ccc2occ(CC(=O)Nc3c(C(=O)c4ccccc4)oc4ccccc34)c2c1,-4,-7,nt,14,-1
Cc1ccc(NC(=O)c2cc(-n3cnnc3)ccc2Cl)cc1,15,1,-28,-1,-3
O=C(c1ccco1)N1CCN(Cc2cccc(F)c2)CC1,36*,-14,-30,2,0
CCN(C(=O)CN1C(=O)c2ccccc2Sc2ccc(C(=O)OC)cc21)c1cccc(C)c1,-4,10,nt,7,2
CC(=O)Nc1ccc(NC(=O)C(C)OC(=O)c2cccs2)cc1 (centres undefined),-3,-37*,-3,1,-13
CSc1nc(-c2ccco2)cc(C(F)(F)F)c1C#N,3,1,11,5,0
CN(C)c1ccc(C(CNS(=O)(=O)c2ccc(F)cc2)N2CCCC2)cc1 (centres undefined),-15,7,nt,59*,6
O=C(C1=C[C@@H](c2ccc(Br)cc2)C[C@@H](OCCCCO)O1)N1CCN(Cc2ccc3c(c2)OCO3)CC1,-4,-28,2,24,-2
COc1ccc(C(C)=O)cc1CN(c1ccccc1OC)S(=O)(=O)c1cccs1,6,-94*,13,5,1
O=c1[nH]c(SCc2c(F)cccc2Cl)nc2c1CCC2,15,6,nt,3,-2
COC(=O)C1=C/C=C\CN(C(c2ccccc2)c2ccccc2)/C=C\1C(=O)OC,2,nt,6,nt,nt
SMILES,DRD3 agonist,D1 antag,DRD3 antagonist,D1 agonist,D1 PAM
COc1cc(N)c(Cl)cc1C(=O)N[C@@H]1CCN(CCCOc2ccc(F)cc2)C[C@@H]1OC,nt,-58*,nt,4,-3
Nc1nc(SCc2ccccc2)c2ncn(CCO)c2n1,11,nt,9,nt,nt
CN1CCN(C(=O)CCCOc2ccc(Cl)cc2Cl)CC1,-3,-9,-53*,5,-10
CCCCNc1c(-c2ccc(SC(C)CC)cc2)nc2ccc(Cl)cn12 (centres undefined),-14,nt,-24,nt,nt
CCOC(=O)CCCCNCc1ccccc1,-17,14,-70*,1,-6
COc1ccc(F)cc1CN1CCN(CC(=O)Nc2ccccc2C(=O)NC2CC2)CC1,-11,-37*,-9,1,-7
CC(C)c1ccc(OCC(=O)Nc2c(Cl)ccc3nsnc23)cc1,-10,-2,nt,0,0
COc1ccc(C(=O)NCCn2cc(SCC(=O)NCc3ccco3)c3ccccc32)cc1,4,15,-69*,1,4
